These results are taken from ChEMBL document CHEMBL3988442, “University of Dundee, Small-Polar-MMV Screening Library” (2021).

SMILES strings stand for the structures. In all, about 48,000 compounds went through this assay and about 13,000 (27%) showed an effect of 50% or more. This is one part of the list.

The test system of this assay is Wolbachia pipientis. Description: Anti-Wolbachia Cell-Based Screen. The class given is functional. More on the design: scale not given: in the data most compounds retested in dose-response had high values. The conditions noted are these: 5 µM.
Consider `O=S(=O)(c1cccc(Cl)c1)N1C[C@@H]2CCN[C@@H]2C1`, for which the “Percent Effect” value is -5.104%.

For the compound `CC(C)CN1CC[C@@H]2[C@@H]1CCN2C(=O)N(C)C.O=C(O)C(F)(F)F`, the “Percent Effect” value stood at -11.1%.

For `Cc1ccc(CN2CC[C@@H]3[C@H]2CCC(=O)N3Cc2ccncc2)s1.O=C(O)C(F)(F)F.O=C(O)C(F)(F)F`, the “Percent Effect” value amounted to 13.87%.

For `CCCN1CCC2(Cc3ccccc3NC2=O)C1` (stereo unspecified), the “Percent Effect” value worked out at -12.05%.

Regarding `Cc1noc(C)c1CN1CC[C@@H]2O[C@@H](COCC3CC3)CC[C@@H]21.O=C(O)C(F)(F)F`, the “Percent Effect” value is listed as -0.7071%.

In the case of `O=C(c1ccccc1)N1CCO[C@@H]2CNC[C@@H]21`, the “Percent Effect” value is recorded as 106.9%.

Consider `CN(C)C(=O)CN1CCN(c2ncccn2)[C@@H]2CS(=O)(=O)C[C@@H]21`, for which the “Percent Effect” value was -3.142%.

Regarding `O=C(O)C(F)(F)F.O=C(O)C(F)(F)F.c1ccc(OCC2C[C@@H]3[C@@H](C2)OCCN3CC2CCOCC2)nc1` (stereo partly specified), the “Percent Effect” value is 96.17%.

In the case of `Cc1cc(CN2C[C@@H]3COC[C@]3(CNC(=O)N(C)C)C2)no1.O=C(O)C(F)(F)F`, the “Percent Effect” value is -12.05%.

With `Cc1ccnc(OC[C@@]23CCO[C@@H]2CCN(C2CCC2)C3)n1.O=C(O)C(F)(F)F`, the “Percent Effect” value is listed as -3.433%.

Consider `Cn1cc(CN2CCN3C[C@H](Oc4cccnc4)C[C@H]3C2)cn1`, for which the “Percent Effect” value is reported as -3.726%.

Regarding `CN(C)c1ncc2c(n1)C1(CCN(Cc3ccccc3)C1)COC2.O=C(O)C(F)(F)F` (stereo unspecified), the “Percent Effect” value was determined as -5.323%.

On to `COCCNc1nc2c(c(NCc3cnc(C)c(C)c3)n1)CCNCC2`, for which the “Percent Effect” value is listed as 2.827%.

For the compound `Cc1cccc(CN2CC[C@@H]3[C@@H]2CCN3C(=O)c2ccno2)n1.O=C(O)C(F)(F)F.O=C(O)C(F)(F)F`, the “Percent Effect” value is recorded as -0.9424%.

For `O=C(c1cccnc1)N1C[C@@H]2CC[C@H](C1)N(Cc1ncc[nH]1)C2`, the “Percent Effect” value is listed as -11.14%.

For the compound `CNc1nccnc1C1CCN(C(C)C)CC1`, the “Percent Effect” value is on record as 92.81%.

Take `Cc1nc(C)c(CC(=O)N2C[C@@H]3CC[C@H](C2)N(CC2CC2)C3)s1`: the “Percent Effect” value is 5.812%.

On to `c1cc([C@H]2C[C@@H]3CCN(Cc4nccs4)C[C@H]3O2)ncn1`, for which the “Percent Effect” value is recorded as -0.9402%.

In the case of `O=C(O)C(F)(F)F.c1ccc(N2CCCC3(CCN(Cc4ccsc4)C3)C2)nc1` (stereo unspecified), the “Percent Effect” value worked out at 92.47%.

Regarding `Cc1ccc(N2CCC3(CN(CCO)CCC3(F)F)C2)nn1.O=C(O)C(F)(F)F` (stereo unspecified), the “Percent Effect” value came to 100.9%.

As for `Cc1cc(N(C)C)nc(C2CCCNC2)n1.Cl` (stereo unspecified), the “Percent Effect” value is reported as 130.2%.

With `CC(Cn1cccn1)NCc1nc(-c2cccs2)no1` (stereo unspecified), the “Percent Effect” value is recorded as -0.9937%.

In the case of `Cc1noc(C)c1CN1C[C@H]2CN(Cc3cccc(F)c3)C[C@H]2C1.O=C(O)C(F)(F)F.O=C(O)C(F)(F)F`, the “Percent Effect” value is reported as 97.06%.

Regarding `CCOc1ccc(-c2cc(CCN)ccc2OC)cc1`, the “Percent Effect” value turned out to be 7.711%.

Consider `CC(C)CN1CCC2(COCc3cnc(-c4ccccc4)nc32)C1.O=C(O)C(F)(F)F` (stereo unspecified), for which the “Percent Effect” value worked out at 105.5%.

Consider `CCCN1CCN(C(=O)c2ccnc(N)c2)[C@H]2CS(=O)(=O)C[C@H]21`, for which the “Percent Effect” value is -9.553%.

`FC1(F)CCNCC12CCN(c1ccccn1)C2` (stereo unspecified): the “Percent Effect” value is listed as -2.564%.

On to `CN1CCN([C@H]2COC[C@@H]3CN(Cc4cccnc4)C[C@@H]32)CC1`, for which the “Percent Effect” value is given as 3.012%.

`CCc1noc(CN2CCN(C(=O)Cc3ccc(F)cc3)CC2)n1`: the “Percent Effect” value is -6.192%.

Take `CCC(CC)NCC(C)Oc1cccnc1` (stereo unspecified): the “Percent Effect” value is listed as 18.13%.

`O=C(O)C(F)(F)F.O=C(O)C(F)(F)F.O=C1CC2(CCN(CC3CC3)C2)CN1c1cccnc1` (stereo unspecified): the “Percent Effect” value came to 7.384%.

For the compound `Cc1nc(C)c(CC(=O)N2C[C@@H]3CC[C@H](C2)N(CC2CCC2)C3)c(=O)[nH]1`, the “Percent Effect” value is given as -4.383%.

`Cc1nc(O)cc(CN2CC=C(c3cnn(-c4ccccc4)c3)CC2)n1`: the “Percent Effect” value is on record as 3.563%.

As to `CCCc1nc(N2CCCC3(CCNC3)C2)c2cnn(C)c2n1` (stereo unspecified), the “Percent Effect” value is on record as -0.0368%.

Take `C[C@@H]1CN(Cc2cccnc2)C[C@]1(C)O`: the “Percent Effect” value stood at 104.9%.

Regarding `COCCn1cncc1Cn1ncc2ccccc2c1=O`, the “Percent Effect” value is 103.5%.

Take `CN1CCN(C[C@@H]2OC[C@H]3CN(Cc4ccncc4)CC[C@H]32)CC1`: the “Percent Effect” value worked out at 117.8%.

Regarding `COc1cccc(C2SCC(=O)Nc3ccsc32)c1` (stereo unspecified), the “Percent Effect” value was -17.04%.

Consider `O=C(Cc1ccsc1)N1CCN(CCOc2ccccc2)CC1`, for which the “Percent Effect” value is listed as -6.082%.

Turning to `O=C(O)C(F)(F)F.O=C(O)C(F)(F)F.c1ccc(CN2C[C@H]3CCC[C@@]3(COCC3CC3)C2)nc1`, the “Percent Effect” value is recorded as 8.685%.

In the case of `Cc1nc(CC(=O)N2CCCC(N(C)Cc3ccccc3)C2)cs1` (stereo unspecified), the “Percent Effect” value worked out at 124%.

`COc1cccc(CC(C)NC(=O)NCc2ccn(C)c2)c1` (stereo unspecified): the “Percent Effect” value was -0.6382%.

In the case of `CN(CCc1ccccc1)Cc1nc2c(cnn2C)c(=O)[nH]1`, the “Percent Effect” value is reported as 101%.

Consider `CCn1ccnc1CN1CCCN(C(=O)Cc2csc(C)n2)CC1`, for which the “Percent Effect” value came to 120.7%.

For the compound `CN1CCN(Cc2ccco2)Cc2cccnc21`, the “Percent Effect” value stood at 10.4%.

With `CC(C)(C)CN1CCCC2(CCN(C(=O)c3ccc(O)nc3)C2)C1` (stereo unspecified), the “Percent Effect” value is reported as -6.955%.

For the compound `Cc1cccc(CN2C(=O)C[C@H]3[C@@H]2CCN3Cc2ccco2)n1.O=C(O)C(F)(F)F.O=C(O)C(F)(F)F`, the “Percent Effect” value was 95.2%.

For the compound `CC(C)NC(=O)N1CCOC2(CCCNC2)C1` (stereo unspecified), the “Percent Effect” value is recorded as -11.25%.

On to `Fc1cnccc1CN1CCC2(CCN2c2ncccn2)C1.O=C(O)C(F)(F)F` (stereo unspecified), for which the “Percent Effect” value is -1.377%.

Take `CCOCCC(=O)N1C[C@H]2CC[C@@H]1CN(Cc1ccncc1)C2`: the “Percent Effect” value was determined as 3.16%.

As to `Cc1ccc2c(n1)N(C)CCN(Cc1ccco1)C2.O=C(O)C(F)(F)F.O=C(O)C(F)(F)F`, the “Percent Effect” value was -3.328%.

For `Cl.O=C(NCC1CCC2(CCNCC2)O1)C1CC1` (stereo unspecified), the “Percent Effect” value was -17.62%.

For `Cn1cc(C2=CCN(CCCOc3ccc(C(N)=O)cc3)CC2)cn1`, the “Percent Effect” value is -2.558%.

With `O[C@@]1(CNCCCNc2cccnc2)CCCN2CCCC[C@@H]21`, the “Percent Effect” value stood at 3.199%.

Turning to `O=C(COc1cccc(F)c1)N1C[C@@H](O)[C@H](N2CCOCC2)C1`, the “Percent Effect” value is 106.1%.

For the compound `Cl.FC(F)(F)c1nc(C2CCCNC2)no1` (stereo unspecified), the “Percent Effect” value is recorded as 113.6%.

As for `Cc1csc([C@H]2C[C@@H]3CCN(Cc4cc(C)on4)C[C@H]3O2)n1`, the “Percent Effect” value was found to be 115.5%.

`CO[C@H]1CCN(C2CCC2)[C@@H]2CN(Cc3ccncc3)C[C@H]12.O=C(O)C(F)(F)F.O=C(O)C(F)(F)F.O=C(O)C(F)(F)F`: the “Percent Effect” value was 1.676%.

For `Cc1cnc(N2CCOC3(CCCN(CC(=O)N(C)C)C3)C2)nc1.O=C(O)C(F)(F)F.O=C(O)C(F)(F)F` (stereo unspecified), the “Percent Effect” value was -7.39%.

Take `O=C(C1CCOCC1)N1C[C@H]2CC[C@@H]1CN(Cc1ccncc1)C2`: the “Percent Effect” value was 9.375%.

As for `CS(=O)(=O)N1CCC(C(=O)N2CCC3(CC2)OCCCO3)CC1`, the “Percent Effect” value was 6.012%.

With `CC(Cn1cccn1)NCCS(=O)(=O)c1ccccc1` (stereo unspecified), the “Percent Effect” value is -1.056%.

Regarding `CC(=O)N1C[C@H]2CCCC(N3CCN(c4ncccn4)CC3)[C@H]2C1.O=C(O)C(F)(F)F.O=C(O)C(F)(F)F` (stereo partly specified), the “Percent Effect” value came out at -9.605%.

`COCCNC(=O)[C@H]1C[C@@H]2CCN(Cc3ccncc3)C[C@H]2O1.O=C(O)C(F)(F)F.O=C(O)C(F)(F)F`: the “Percent Effect” value is on record as 99.07%.

As for `CN(C)CCN1CCN(Cc2nccs2)Cc2cccnc21.O=C(O)C(F)(F)F.O=C(O)C(F)(F)F.O=C(O)C(F)(F)F`, the “Percent Effect” value was 88.3%.

As for `CCc1cc(N2CCC(NC3CN4CCC3CC4)CC2)nc(N(C)C)n1` (stereo unspecified), the “Percent Effect” value was found to be 2.929%.

For the compound `CCCn1cc(C(=O)NCCCC(N)=O)c2ccccc21`, the “Percent Effect” value is reported as 15.02%.

`CC(C)c1nc(CC(=O)N2CCN(C)CC2c2ccccc2)cs1` (stereo unspecified): the “Percent Effect” value is given as 13.34%.

For `O=C1CO[C@@H]2CN(C3CCOCC3)C[C@H]2N1Cc1ccncc1`, the “Percent Effect” value came out at 117.1%.

In the case of `CCOC(C)c1noc(CN(C)C(=O)C2C(C)(C)C2(C)C)n1` (stereo unspecified), the “Percent Effect” value came out at 12.97%.

Consider `CN1C(=O)CC2(CCNCC2)c2ccccc21`, for which the “Percent Effect” value is given as -12.38%.

Consider `COc1cc2nc(NCc3ccc(C)nc3)nc(N)c2cc1OC`, for which the “Percent Effect” value was 15.36%.

In the case of `COc1ccc(C2SCC(=O)Nc3ccsc32)cc1OC` (stereo unspecified), the “Percent Effect” value was -3.857%.

In the case of `Cl.O=C(NCC1CCCCC1)N1C[C@@H]2C[C@H]1CN2`, the “Percent Effect” value was determined as -10.23%.

`N#Cc1ccc(C(=O)NS(=O)(=O)c2ccc(C#N)c(Cl)c2)cc1`: the “Percent Effect” value turned out to be -4.058%.

For the compound `O=C(O)C(F)(F)F.O=C(O)C(F)(F)F.O=C1[C@H]2CN(C3CCOCC3)C[C@H]2CN1Cc1ccncc1`, the “Percent Effect” value is listed as -10.38%.

For the compound `CCOC(=O)[C@@H]1[C@@H](c2ccccc2)CN2CCN(C(=O)N(C)C)C[C@H]12`, the “Percent Effect” value amounted to 91.13%.

As to `COc1cc(OC)cc(C2SCC(=O)Nc3ccsc32)c1` (stereo unspecified), the “Percent Effect” value came out at -4.704%.

Regarding `COCCN1CCC12CCN(c1ncccn1)C2.O=C(O)C(F)(F)F` (stereo unspecified), the “Percent Effect” value amounted to -0.9151%.

Consider `CC[C@H](C)[C@@H](CO)NC(C)Cc1ccccc1F` (stereo partly specified), for which the “Percent Effect” value is 127.2%.

As for `Cc1ccc(CN2CCO[C@H]3[C@H](OCc4cccnc4)CC[C@@H]32)o1.O=C(O)C(F)(F)F.O=C(O)C(F)(F)F`, the “Percent Effect” value was determined as 105.6%.
